Among the data in PubChem BioAssay (NCATS) are Potency values, retold here.

Inconclusive results are not listed. A call without a number means that no potency is given here. The source made the active and inactive calls. Calls come from the whole dose curve; as a rule, active = well fitted inhibition curve with a large enough effect; inconclusive = small, poorly fitted or top-dose-only effect; inactive = flat fitted curve, though single readings scatter.

For this experiment, the target named is Calcium and integrin-binding protein 1 (Homo sapiens) (UniProt Q99828). Nature of the experiment: Primary qHTS for Identification of Calcium Integrin Binding Protein 1 (CIB1) Competitor (AID 1508620).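 Note: GST tagged CIB1 binding a fluorescein labelled alphaIIb integrin peptide tracer; top concentration of the series differs between compounds.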 The settings on record: CIB1-GST / FITC-alphaIIb peptide fluorescence polarization; series mostly up to 114 µM. In outline: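 CIB1-GST (1 uM final) and compound incubated 15 min at room temperature before adding FITC-alphaIIb peptide tracer (100 nM final). Competition for binding read by fluorescence polarization (ex 480, em 540) after another 15 min at room temperature.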
Chain of Calcium and integrin-binding protein 1 (Homo sapiens) (Q99828 whole entry, looked up): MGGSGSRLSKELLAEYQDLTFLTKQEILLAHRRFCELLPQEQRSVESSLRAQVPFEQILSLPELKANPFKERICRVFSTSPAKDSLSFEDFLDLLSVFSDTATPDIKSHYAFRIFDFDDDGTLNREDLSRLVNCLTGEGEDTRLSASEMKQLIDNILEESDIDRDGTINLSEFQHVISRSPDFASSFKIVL
(In general: Quantitative high-throughput screening tests each substance at several concentrations.)
Turning to `O=S1(=O)CCN(Cc2cc(NCC3CCOCC3)c3[nH]c(-c4ccccc4)cc3c2)CC1`, the Potency result was “inactive”.

On to `OC(c1ccc(-c2ccc(CN3CCN(Cc4ccncc4)CC3)cc2)c(F)c1)(C(F)(F)F)C(F)(F)F`, for which the Potency entry is “inactive”.

Consider `COc1ccc(C2(CNC(=O)c3ccc(NC(=O)c4ccco4)cc3)CCOCC2)cc1`, for which the Potency entry is “inactive”.

For `Fc1ccc(N2CCCCC2)c(NC(=S)c2ccncc2)c1`, the Potency result was “inactive”.

Consider `C[C@H](Oc1cc(-c2cnn(C3CCNCC3)c2)cnc1N)c1c(Cl)ccc(F)c1Cl`, for which the Potency entry is “inactive”.

As to `COc1ccc(C2=NC(c3ccc(Cl)cc3)C(c3ccc(Cl)cc3)N2C(=O)N2CCNC(=O)C2)c(OC(C)C)c1` (centres undefined), the Potency entry is “inactive”.

As to `CC(C)S(=O)(=O)Nc1ccc(F)c(C(=O)c2c[nH]c3ncc(-c4cccnc4)cc23)c1F`, the Potency entry is “inactive”.

As to `COC(=O)C1=CO[C@@H](O[C@@H]2O[C@H](CO)[C@@H](O)[C@H](O)[C@H]2O)[C@H]2[C@@H]1C=C[C@]21C=C([C@H](C)OC(=O)/C=C/c2ccc(O)cc2)C(=O)O1`, the Potency result is “inactive”.

On to `CNC1CN(c2ccc3c(=O)c(C(=O)O)cn(-c4nccs4)c3n2)CC1OC` (centres undefined), for which the Potency result was “inactive”.

Regarding `Cc1cccc(-c2[nH]ncc2-c2ccnc3ccccc23)n1`, the Potency entry is “inactive”.

On to `CC(=O)OC(C)(C)/C=C/C(=O)C(C)(O)C1C(O)CC2(C)C3CC=C(C(C)(C)C(=O)O)C(CC(=O)O)C3(C)C(=O)CC12C` (centres undefined), for which the Potency result is “inactive”.

On to `C=C(C)C(=O)O[C@H]1[C@H]2C(=C)C(=O)O[C@@H]2C[C@@H](C)[C@@H]2O[C@@H]2C(=O)[C@](C)(O)[C@@H]1OC(=O)C(=C)C`, for which the Potency entry was “inactive”.

With `O=C(Nc1ccc(N2C(=O)[C@@H]3[C@H](C2=O)[C@@H]2C=C[C@H]3C2)c(Cl)c1)c1ccccn1`, the Potency result was “inactive”.

Take `C/C=C(\C)C(=O)O[C@H]1C=C(CO)C(=O)[C@H](OC(C)=O)[C@H]1C(C)C`: the Potency entry is “inactive”.

Consider `CNCCN1CCC(c2cc(CN(C)C(=O)c3cccc(Oc4ccccc4)c3)ccn2)CC1`, for which the Potency entry was “inactive”.

Consider `CCn1c(-c2nonc2N)nc2c(C#CC(C)(C)O)ncc(OCC3CCCNC3)c21` (centres undefined), for which the Potency result was “inactive”.

With `O=C(c1ccc(F)cc1)N1CCCC(c2nc(-c3ccc(F)cc3)no2)C1` (centres undefined), the Potency result was “inactive”.

Regarding `CC1(C)C2CCC(CO[C@@H]3O[C@H](CO[C@@H]4OC[C@](O)(CO)[C@H]4O)[C@@H](O)[C@H](O)[C@H]3O)C1C2` (some centres undefined), the Potency result is “inactive”.

For the molecule `Cc1ccc(-c2cn3c4c(sc3n2)CCCC4)cc1`, the Potency entry was “inactive”.

`COc1ccc(-c2ccccc2)cc1NS(=O)(=O)c1cc(Cl)cc(Cl)c1O`: the Potency result was “inactive”.

As to `CC#C[C@@H](CC(=O)O)c1ccc(OCc2ccc(CN3CCC4(C=Cc5ccccc54)CC3)s2)cc1`, the Potency entry is “inactive”.

For `CCCOc1ccc(CCc2nc3cc(-c4c(C)noc4C)ccc3n2CCN2CCOCC2)cc1`, the Potency entry was “inactive”.

For `C=C1CC[C@@H]2[C@](C)(CO)[C@H](O)CC[C@@]2(C)[C@@H]1/C=C/C1=CCOC1=O`, the Potency result was “inactive”.

Consider `COc1ccc(NC(=O)c2ccc(-c3ccc(C(=N)N)cc3C)cc2)cc1N1CCN(C)CC1`, for which the Potency entry is “inactive”.

Take `CNCCCC1(c2ccccc2)OC(C)(C)c2ccccc21` (centres undefined): the Potency result is “inactive”.

With `COc1cc(N2CCC(O)CC2)ccc1Nc1nc(Nc2ccccc2S(=O)(=O)C(C)C)c2[nH]cnc2n1`, the Potency result was “inactive”.

Consider `CC1(C)CC[C@]2(C(=O)O)[C@H](O)C[C@]3(C)C(=CCC4[C@@]5(C)CC[C@H](O[C@@H]6O[C@H](CO[C@@H]7OC[C@H](O)[C@H](O)[C@H]7O[C@@H]7OC[C@H](O)[C@H](O)[C@H]7O)[C@@H](O)[C@H](O)[C@H]6O)C(C)(C)C5CC[C@]43C)[C@@H]2C1` (some centres undefined), for which the Potency entry was “inactive”.

As for `CCC(C)C(=O)O[C@H]1[C@H](O)[C@@]2(COC(C)=O)C(CC1(C)C)C1=CCC3[C@@]4(C)CC[C@H](O[C@@H]5O[C@H](C(=O)O)[C@@H](O)[C@H](O)[C@H]5O)[C@@](C)(CO)C4CC[C@@]3(C)[C@]1(C)C[C@@H]2O` (some centres undefined), the Potency entry is “inactive”.

Regarding `CC(C)=C1C[C@@]2(C)C(=CC1=O)CC[C@@H](OC(=O)/C(C)=C/CO)[C@@H]2C`, the Potency entry is “inactive”.

As for `Nc1nc2c(ncn2C2OC3COP(=O)(O)OC3C2O)c(=O)[nH]1` (centres undefined), the Potency entry was “inactive”.

On to `COCCCNC(=O)c1ccc(Cn2c(=O)c3ccccc3n(Cc3ccc(C(C)C)cc3)c2=O)cc1`, for which the Potency result is “inactive”.

Regarding `CCO[C@H]1CN(C2CCC(O)(c3ccc4c(c3)OCO4)CC2)C[C@@H]1NC(=O)CNC(=O)c1cccc(C(F)(F)F)c1` (some centres undefined), the Potency result is “inactive”.

On to `CN1CCC(NC(=O)c2cc(-c3c(O)cc(O)cc3Oc3ccc([N+](=O)[O-])cc3)on2)CC1`, for which the Potency result is “inactive”.

As to `CCNc1nc(Nc2cc(F)c(C(=O)N3CCOCC3)cc2OC)ncc1C(F)(F)F`, the Potency result was “inactive”.

`C[C@H](Oc1cc(-n2cnc3ccc(CN4CCN(C)CC4)cc32)sc1C(N)=O)c1ccccc1C(F)(F)F`: the Potency result is “inactive”.

Regarding `O=C(NCC1CCN(Cc2cccc(Cl)c2)CC1)[C@@H]1CCCN(c2ncnc3c2nc2n3CCCC2)C1`, the Potency result is “inactive”.

As for `COc1cc(/C=C2\CCCN([C@@H](C)c3ccc(F)cc3)C2=O)ccc1-n1cnc(C)c1`, the Potency entry was “inactive”.

On to `CC1=C(C(=O)Nc2cc(Cl)ccc2Cl)C(c2ccco2)C2=C(CCCC2=O)N1` (centres undefined), for which the Potency entry is “inactive”.

In the case of `CNC(C)C(=O)NC(C(=O)N1CCCC1C(=O)Nc1snnc1-c1ccccc1)C1CCCCC1` (centres undefined), the Potency entry was “inactive”.
